In PubChem BioAssay (EPA / NIEHS) one finds outcome and AC50 data, which are given here for 15 molecules.

Read-out in experiment [1]: Interleukin-8 (IL8), CXCL8 (gene 3576)
In words: BSK_CASM3C_IL8: BioMAP Diversity Plus: CASM3C Assay for Interleukin-8 (IL8) Biomarker Activity (AID 2283042).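 Also: IL-8 protein level quantified by ELISA.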 As to conditions: primary human coronary artery smooth muscle cells; actives raise or lower the signal.

Read-out in experiment [2]: Human Leukocyte Antigen - DR isotype (HLADR), HLA-DRA (gene 3122)
Nature of the experiment: BSK_CASM3C_HLADR: BioMAP Diversity Plus: CASM3C Assay for Human Leukocyte Antigen - DR isotype (HLADR) Biomarker Activity (AID 2283043).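 Also: cell-surface HLA-DR protein level quantified by ELISA.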 As to conditions: primary human coronary artery smooth muscle cells; actives raise or lower the signal.

Read-out in experiment [3]: Macrophage colony-stimulating factor (MCSF), CSF1 (gene 1435)
Nature of the experiment: BSK_CASM3C_MCSF: BioMAP Diversity Plus: CASM3C Assay for Macrophage colony-stimulating factor (MCSF) Biomarker Activity (AID 2283044).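 Also: M-CSF protein amount quantified by ELISA after 24 h exposure.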 The following applies: primary human coronary artery smooth muscle cells; actives raise or lower the signal.

Read-out in experiment [4]: Low-density lipoprotein receptor (LDLR), LDLR (gene 3949)
Nature of the experiment: BSK_CASM3C_LDLR: BioMAP Diversity Plus: CASM3C Assay for Low-density lipoprotein receptor (LDLR) Biomarker Activity (AID 2283045).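 Also: LDLR protein level on the cell surface quantified by ELISA.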 The following applies: primary human coronary artery smooth muscle cells; actives raise or lower the signal.

Read-out in experiment [5]: Monocyte Chemoattractant Protein-1 (MCP1), CCL2 (gene 6347)
Nature of the experiment: BSK_CASM3C_MCP1: BioMAP Diversity Plus: CASM3C Assay for Monocyte Chemoattractant Protein-1 (MCP1) Biomarker Activity (AID 2283046).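 Also: MCP-1 level quantified by ELISA 24 h after dosing.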 The following applies: primary human coronary artery smooth muscle cells; actives raise or lower the signal.

The nature of experiment [6]: BSK_CASM3C_Proliferation: Cell Proliferation Assessment in the BioMAP Diversity Plus: CASM3C Assay (AID 2283047).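 Also: sulforhodamine B total protein stain as relative cell number at 560 nm; sub-confluent cells exposed 48 h before staining; fitted both ways against DMSO so gain or loss of cell number.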 As to conditions: primary human coronary artery smooth muscle cells.
Read-out in experiment [7]: Monokine induced gamma interferon (MIG), CXCL9 (gene 4283)
In words: BSK_CASM3C_MIG: BioMAP Diversity Plus: CASM3C Assay for Monokine induced gamma interferon (MIG) Biomarker Activity (AID 2283048).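 Also: MIG protein level measured by ELISA.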 As to conditions: primary human coronary artery smooth muscle cells; actives raise or lower the signal.

Read-out in experiment [8]: serum amyloid A (SAA), SAA1 (gene 6288)
In words: BSK_CASM3C_SAA: BioMAP Diversity Plus: CASM3C Assay for serum amyloid A (SAA) Biomarker Activity (AID 2283049).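 Also: SAA protein level quantified by ELISA.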 As to conditions: primary human coronary artery smooth muscle cells; actives raise or lower the signal.

Experiment [9] in a line: BSK_CASM3C_SRB: Viability Assessment in the BioMAP Diversity Plus: CASM3C Assay (AID 2283050).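 Also: total protein by SRB staining as cytotoxicity measure in parallel cultures; cells exposed to compound for 24 h.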 The following applies: primary human coronary artery smooth muscle cells.
Read-out in experiment [10]: Thrombomodulin, THBD (gene 7056)
Nature of the experiment: BSK_CASM3C_Thrombomodulin: BioMAP Diversity Plus: CASM3C Assay for Thrombomodulin Biomarker Activity (AID 2283051).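 Also: thrombomodulin protein level measured by ELISA 24 h after dosing.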 As to conditions: primary human coronary artery smooth muscle cells; actives raise or lower the signal.

Structures are written as SMILES. “And” between values parts separate entries of the source, which are not always exact repeats. Equal values may be shown once. The source holds several records for some structures; these can differ, active in one and inactive in another. The source made the active and inactive calls. The calls were made as follows: active = hit-call score of the fitted dose curve at least 0.9, where 1 is the maximum; inactive = score below 0.9.

For the molecule `CCCCOC(=O)[C@@H](C)Oc1ccc(Oc2ccc(C(F)(F)F)cn2)cc1`, the result in [1], in experiment [2], in [3], in [4], in experiment [5] and in experiment [6] was inactive. Also, the result in experiment [7], in [8], in experiment [9] and in experiment [10] was inactive.
Take `O=C(O)C1(C(=O)Nc2ccc(Cl)cc2Cl)CC1`: the result in experiment [1], in experiment [2], in [3], in [4], in experiment [5] and in [6] was inactive. Moreover, the result in [7], in [8], in experiment [9] and in experiment [10] was inactive.
For `COCCO`, the outcome in experiment [1], in [2], in [3], in experiment [4], in experiment [5] and in experiment [6] was inactive. Besides, the outcome in experiment [7], in [8], in experiment [9] and in [10] was inactive.
Take `CCCCC(CC)COC(=O)c1ccccc1C(=O)O` (configuration not stated): the result in [1], in [2], in experiment [3], in [4], in [5] and in experiment [6] was inactive. Moreover, the result in experiment [7], in experiment [8], in experiment [9] and in experiment [10] was inactive.
In the case of `CCOC(=O)C(C)Oc1ccc(Oc2nc3ccc(Cl)cc3o2)cc1` (configuration not stated), the result in experiment [1], in [2], in experiment [3], in experiment [4], in [5] and in experiment [6] was inactive. Also, the outcome in experiment [7], in [8], in [9] and in experiment [10] was inactive.
Take `N#CSCSc1nc2ccccc2s1`: the AC50 (usually the concentration giving half of the maximal activity seen) was 10.8 µM (active) and 31.2 µM (active) in experiment [1]; 2.62 µM (active) and 36.7 µM (active) in experiment [2]; 6.33 µM (active) and 26.9 µM (active) in experiment [3]; 8.61 µM (active) in experiment [4]; 9.06 µM (active) and 29.6 µM (active) in experiment [5]; 1.33 µM (active) and 5.49 µM (active) in [6]. Further, the AC50 in [7] was 7.5 µM (active) and 18.8 µM (active); in experiment [8], 4.93 µM (active) and 33.5 µM (active); in experiment [9], 11.9 µM (active) and 31.5 µM (active); in [10], 36.7 µM (active). In addition, the outcome in [4] and in experiment [10] was inactive.
With `O=C(O)c1ccccc1`, the outcome in experiment [1], in [2], in [3], in experiment [4], in experiment [5] and in experiment [6] was inactive. In addition, the result in [7], in [8], in experiment [9] and in [10] was inactive.
Turning to `COC(=O)c1ccccc1S(=O)(=O)NC(=O)Nc1nc(OC(F)F)cc(OC(F)F)n1`, the outcome in experiment [1], in [2], in experiment [3], in experiment [4], in [5] and in experiment [6] was inactive. The result in experiment [7], in experiment [8], in experiment [9] and in [10] was inactive.
`CC(=O)S[C@@H]1CC2=CC(=O)CC[C@]2(C)[C@H]2CC[C@@]3(C)[C@@H](CC[C@@]34CCC(=O)O4)[C@H]12`: the AC50 in experiment [1] was 23.6 µM (active); in [2] it was 27.3 µM (active); in experiment [5], 20 µM (active); in experiment [6], 31.4 µM (active). The result in experiment [3], in [4], in [7], in [8], in experiment [9] and in experiment [10] was inactive.
Turning to `CCCOC(=O)c1ccc(C(=O)OCCC)nc1`, the result in experiment [1], in experiment [2], in experiment [3], in [4], in [5] and in experiment [6] was inactive. Further, the result in experiment [7], in [8], in [9] and in experiment [10] was inactive.
In the case of `CCN(CC)C(=O)c1cccc(C)c1`, the outcome in [1], in experiment [2], in experiment [3], in experiment [4], in experiment [5] and in experiment [6] was inactive. Besides, the outcome in experiment [7], in [8], in experiment [9] and in experiment [10] was inactive.
Turning to `CCCN(CCC)c1c([N+](=O)[O-])cc(C(F)(F)F)c(N)c1[N+](=O)[O-]`, the result in experiment [1], in experiment [2], in experiment [3], in experiment [4], in experiment [5] and in experiment [7] was inactive. The outcome in experiment [8] and in [9] was inactive. Also, the AC50 is 28.1 µM (active) in experiment [6] and 3.97 µM (active) in experiment [10].
As to `CCCCC(CC)CN1C(=O)C2C3C=CC(C3)C2C1=O` (configuration not stated), the result in experiment [1], in experiment [2], in experiment [3], in [4], in experiment [5] and in experiment [6] was inactive. The outcome in [7], in experiment [8], in [9] and in experiment [10] was inactive.
Take `COC(=O)c1ccc(CNS(C)(=O)=O)cc1S(=O)(=O)NC(=O)Nc1nc(OC)cc(OC)n1`: the result in experiment [1], in experiment [2], in [3], in experiment [4], in experiment [5] and in [6] was inactive. In addition, the outcome in experiment [7], in experiment [8], in [9] and in experiment [10] was inactive.
In the case of `COc1c(Cl)ccc(Cl)c1C(=O)O`, the outcome in experiment [1], in experiment [2], in [3], in experiment [4], in experiment [5] and in [6] was inactive. The result in experiment [7], in [8], in [9] and in experiment [10] was inactive.
